Consider six molecules from PubChem BioAssay.

Assay [1] relates to Plasmodium falciparum Sir2 (PF13_0152, Sir2A). Kind of assay: Plasmodium falciparum Sir2A binding compounds – biochemical, small-molecule microarray, 635 nm fluorescence, primary screen (AID 1098).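 Note: score merges spot fluorescence intensity with its signal-to-noise ratio.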 The note with it: fluorescence 635 nm, higher = more signal.
Assay [2] is described as follows: probe aDKK1 binding to arrayed compounds – biochemical, biotinylated probe, 635/667 nm fluorescence, primary screen (AID 1099).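 Note: score merges 667nm spot fluorescence with signal to noise across triplicate slides.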 The settings on record: small-molecule microarray, higher = more signal.
The nature of assay [3]: probe aCHRDL2 binding to arrayed compounds – biochemical, biotinylated probe, 635/667 nm fluorescence, primary screen (AID 1100). The settings on record: small-molecule microarray, higher = more signal.
A short description of assay [4]: change in splice reporter luminescence, either direction, cell-based, HEK293, spliceosome inhibition project, primary screen (AID 1101).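 Note: HEK293 cells carrying a splicing-competent luciferase reporter gene; test concentration not given here.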 The note with it: HEK293 splicing luciferase reporter, 24 h, higher = more signal, called active from +8 up or from −8 down.
The target in assay [5] is Fibroblast growth factor 10 (Homo sapiens) (UniProt O15520). Kind of assay: compounds binding fibroblast growth factor 10 – biochemical, small-molecule microarray, 635 nm fluorescence, primary screen (AID 1102). The note with it: FGF10 binding, fluorescence 635 nm, higher = more signal.
Assay [6] deals with glycogen synthase kinase-3 (GSK3A per assay name; protocol says GSK3B). Put plainly: compounds binding glycogen synthase kinase-3 – biochemical, small-molecule microarray, 635 nm fluorescence, GSK3A, primary screen (AID 1103). Note: the record names both GSK3A and GSK3B. The settings on record: fluorescence 635 nm, higher = more signal.
Assay [7] concerns the target Epidermal growth factor receptor (Homo sapiens) (UniProt P00533). Kind of assay: compounds binding epidermal growth factor receptor – biochemical, small-molecule microarray, 635 nm fluorescence, primary screen (AID 1104).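 Note: score merges 667 nm emission intensity with spot signal to noise over triplicate slides.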 The settings on record: EGFR binding, higher = more signal.
Assay [8] deals with Follistatin-related protein 3 (Homo sapiens) (UniProt O95633). Kind of assay: compounds binding follistatin-related protein 3 – biochemical, small-molecule microarray, 635 nm fluorescence, primary screen (AID 1105).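 Note: score merges emission near 667 nm and signal to noise per printed spot across three slides.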 The settings on record: FSTL3 binding, higher = more signal.
In assay [9] the target is Dickkopf-related protein 1 (Homo sapiens) (UniProt O94907). Kind of assay: small molecules binding DKK1 protein – biochemical, small-molecule microarray, 635 nm fluorescence scan, primary screen (AID 1106).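 Note: score merges emission near 667 nm with signal to noise over three replicate slides.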 The settings on record: higher = more signal.
For assay [10], the system named is Inhibin beta A chain (activin A). Kind of assay: small molecules binding activin A – biochemical, small-molecule microarray, 635 nm fluorescence scan, primary screen (AID 1107).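 Note: mouse activin A protein probed at 4.33 µg/mL on printed slides; score merges bound-protein fluorescence near 667 nm with spot signal-to-noise.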 The note with it: INHBA, higher = more signal.
For assay [11], the system named is Human papillomavirus type 1a protein E7 (residues 44-93). Kind of assay: small molecules binding HPV E7 44-93 – biochemical, small-molecule microarray, residues 44-93, 635 nm fluorescence, primary screen (AID 1108).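 Note: E7 fragment applied at 1 µg/mL in TBST for 1 h at 4 C; score combines spot fluorescence with its signal to noise ratio.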 The settings on record: fluorescence 635 nm, higher = more signal.
Assay [12] is described as follows: hepatitis C replication reporter changes, two-sided – Huh7 cells, luciferase reporter, HCV replication inhibitor project, primary screen (AID 1109).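 Note: huh7 hepatoma cells harbouring a luciferase neomycin HCV replicon reporter; luciferase luminescence as measure of HCV replicon replication; test concentration not given here.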 The settings on record: Huh7 HCV replicon luciferase reporter, 48 h; higher = more signal.
The target of assay [13] is Left-right determination factor 2 (Homo sapiens) (UniProt O00292). Kind of assay: small molecules binding LEFTY2 protein – biochemical, small-molecule microarray, 635 nm fluorescence scan, primary screen (AID 1110). The note with it: higher = more signal.
The target in assay [14] is Calmodulin-1 (Homo sapiens) (UniProt P0DP23). Put plainly: small molecules binding calmodulin-1 with EGTA – biochemical, small-molecule microarray, Cy5-labelled CALM1, profiling panel (AID 1111).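 Note: labelled calmodulin applied in Tris saline Tween buffer holding calcium plus EGTA and DTT.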 The note with it: Cy5-CALM1 binding fluorescence, higher = more signal.
For assay [15] the target is unchanged. Put plainly: small molecules binding Ca-loaded calmodulin-1 – biochemical, small-molecule microarray, Cy5-labelled CALM1, plus calcium, artefact control for SMM control-protein annotation, profiling panel (AID 1112).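 Note: score merges spot fluorescence with signal to noise from triplicate slides.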 The note with it: Cy5-CALM1 binding fluorescence, higher = more signal.
The nature of assay [16]: probe aWnt5a binding to arrayed compounds – biochemical, biotinylated probe, 635/667 nm fluorescence, primary screen (AID 1113).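 Note: score merges 667 nm fluorescence intensity with signal-to-noise per printed feature.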 The settings on record: small-molecule microarray, higher = more signal.
Assay [17] is described as follows: probe aShh binding to arrayed compounds – biochemical, biotinylated probe, 635/667 nm fluorescence, primary screen (AID 1114).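 Note: probe is biotin-labelled aShh protein from a stem cell growth factor screen; measures binding of labelled protein to compounds printed on the slide; score merges feature fluorescence at 667 nm with signal-to-noise.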 The note with it: small-molecule microarray, higher = more signal.
Assay [18] is described as follows: probe aNog binding to arrayed compounds – biochemical, biotinylated probe, 635/667 nm fluorescence, primary screen (AID 1115).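 Note: probe is biotinylated aNog protein used at 0.15 µg/mL for 1 h at 4 C; z-score combines 667 nm fluorescence of each spot with its signal to noise.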 The settings on record: small-molecule microarray, higher = more signal.
The target of assay [19] is Torsin-1A-interacting protein 1 (Homo sapiens) (UniProt Q5JTV8). Kind of assay: compound microarray binding of lysate hLAP1 – cell lysate, small-molecule microarray, COS7 lysate, 635/667 nm fluorescence, primary screen (AID 1116). The note with it: 635 nm fluorescence, higher = more signal.
In assay [20] the target is Alpha-bungarotoxin (Bungarus multicinctus) (UniProt P60615). Put plainly: compounds binding labelled alpha-BTX control protein – biochemical, small-molecule microarray, Alexa647 label, 635/667 nm fluorescence, artefact control for SMM control protein annotation, profiling panel (AID 1117). The note with it: alpha-BTX-A647 binding fluorescence, higher = more signal.

Structures are written as SMILES. Calls of active or inactive are those of the source.

Epidermal growth factor receptor (Homo sapiens), sequence (P00533 whole entry, looked up): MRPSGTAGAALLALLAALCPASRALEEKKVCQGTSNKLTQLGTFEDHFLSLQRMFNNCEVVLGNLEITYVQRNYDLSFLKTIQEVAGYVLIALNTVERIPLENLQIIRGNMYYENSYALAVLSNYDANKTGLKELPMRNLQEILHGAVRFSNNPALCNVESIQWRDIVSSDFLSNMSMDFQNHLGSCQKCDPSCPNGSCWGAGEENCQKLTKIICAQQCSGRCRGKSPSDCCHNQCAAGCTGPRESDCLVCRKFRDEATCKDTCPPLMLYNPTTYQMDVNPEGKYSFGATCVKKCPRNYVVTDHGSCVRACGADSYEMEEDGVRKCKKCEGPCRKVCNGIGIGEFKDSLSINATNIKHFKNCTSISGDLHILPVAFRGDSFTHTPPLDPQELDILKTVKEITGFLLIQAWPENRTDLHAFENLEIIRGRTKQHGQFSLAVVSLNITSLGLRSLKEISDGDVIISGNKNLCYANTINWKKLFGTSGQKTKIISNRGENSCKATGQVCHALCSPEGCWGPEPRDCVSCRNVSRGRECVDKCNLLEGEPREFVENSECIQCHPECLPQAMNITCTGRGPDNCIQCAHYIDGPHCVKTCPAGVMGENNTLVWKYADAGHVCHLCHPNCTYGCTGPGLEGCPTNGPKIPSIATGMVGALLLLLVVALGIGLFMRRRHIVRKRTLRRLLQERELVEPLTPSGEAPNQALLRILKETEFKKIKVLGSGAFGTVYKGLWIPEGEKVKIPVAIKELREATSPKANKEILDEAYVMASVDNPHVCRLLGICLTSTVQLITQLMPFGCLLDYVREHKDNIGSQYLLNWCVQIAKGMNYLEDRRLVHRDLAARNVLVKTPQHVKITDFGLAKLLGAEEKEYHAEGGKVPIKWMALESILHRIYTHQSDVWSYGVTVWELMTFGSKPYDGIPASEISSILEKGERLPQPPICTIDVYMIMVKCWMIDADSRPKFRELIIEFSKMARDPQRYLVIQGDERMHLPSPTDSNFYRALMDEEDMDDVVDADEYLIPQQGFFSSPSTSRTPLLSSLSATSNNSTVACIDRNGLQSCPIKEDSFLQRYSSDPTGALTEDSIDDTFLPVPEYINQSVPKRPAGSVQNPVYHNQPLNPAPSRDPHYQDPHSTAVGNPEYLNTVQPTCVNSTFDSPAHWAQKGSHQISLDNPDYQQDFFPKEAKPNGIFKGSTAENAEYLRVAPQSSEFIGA
Dickkopf-related protein 1 (Homo sapiens), sequence (O94907 whole entry, looked up): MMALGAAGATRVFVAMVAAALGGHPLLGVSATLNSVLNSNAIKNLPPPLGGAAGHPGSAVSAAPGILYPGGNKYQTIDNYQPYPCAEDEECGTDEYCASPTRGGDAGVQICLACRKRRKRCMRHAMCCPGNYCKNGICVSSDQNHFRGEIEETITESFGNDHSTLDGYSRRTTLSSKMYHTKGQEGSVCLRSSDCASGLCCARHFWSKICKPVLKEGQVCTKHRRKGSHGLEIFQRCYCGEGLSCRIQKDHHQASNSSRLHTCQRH
Left-right determination factor 2 (Homo sapiens), sequence (O00292 whole entry, looked up): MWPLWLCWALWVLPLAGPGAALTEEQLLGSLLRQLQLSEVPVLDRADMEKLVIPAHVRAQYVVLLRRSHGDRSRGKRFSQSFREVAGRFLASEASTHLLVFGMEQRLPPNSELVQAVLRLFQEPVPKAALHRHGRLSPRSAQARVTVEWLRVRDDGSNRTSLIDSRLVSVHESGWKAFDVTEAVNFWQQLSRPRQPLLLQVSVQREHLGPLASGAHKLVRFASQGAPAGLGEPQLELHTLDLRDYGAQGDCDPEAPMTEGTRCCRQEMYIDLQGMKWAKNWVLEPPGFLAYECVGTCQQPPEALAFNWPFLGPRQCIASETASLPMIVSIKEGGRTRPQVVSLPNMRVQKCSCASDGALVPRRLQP
Torsin-1A-interacting protein 1 (Homo sapiens), sequence (Q5JTV8 whole entry, looked up): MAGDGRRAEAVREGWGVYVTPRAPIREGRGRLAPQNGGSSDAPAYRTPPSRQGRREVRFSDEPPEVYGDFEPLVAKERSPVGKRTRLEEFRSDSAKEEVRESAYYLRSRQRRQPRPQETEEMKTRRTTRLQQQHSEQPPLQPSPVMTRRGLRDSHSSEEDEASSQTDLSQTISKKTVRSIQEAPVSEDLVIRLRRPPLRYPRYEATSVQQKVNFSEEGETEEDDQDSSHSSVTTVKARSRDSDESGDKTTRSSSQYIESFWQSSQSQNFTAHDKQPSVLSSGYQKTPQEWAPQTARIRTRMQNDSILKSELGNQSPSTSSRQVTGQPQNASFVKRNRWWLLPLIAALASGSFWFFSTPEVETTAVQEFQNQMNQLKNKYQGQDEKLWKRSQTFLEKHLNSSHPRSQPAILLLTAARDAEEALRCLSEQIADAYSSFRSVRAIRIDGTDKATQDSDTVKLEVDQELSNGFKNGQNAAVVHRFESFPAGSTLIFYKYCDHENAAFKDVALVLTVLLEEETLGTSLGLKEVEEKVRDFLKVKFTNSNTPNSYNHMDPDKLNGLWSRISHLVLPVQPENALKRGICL
Fibroblast growth factor 10 (Homo sapiens), sequence (O15520 whole entry, looked up): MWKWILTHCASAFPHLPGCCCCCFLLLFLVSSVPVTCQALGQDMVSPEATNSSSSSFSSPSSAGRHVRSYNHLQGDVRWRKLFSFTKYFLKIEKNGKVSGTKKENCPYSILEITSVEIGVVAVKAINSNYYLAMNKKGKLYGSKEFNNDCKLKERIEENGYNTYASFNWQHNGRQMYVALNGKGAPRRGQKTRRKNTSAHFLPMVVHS
Follistatin-related protein 3 (Homo sapiens), sequence (O95633 whole entry, looked up): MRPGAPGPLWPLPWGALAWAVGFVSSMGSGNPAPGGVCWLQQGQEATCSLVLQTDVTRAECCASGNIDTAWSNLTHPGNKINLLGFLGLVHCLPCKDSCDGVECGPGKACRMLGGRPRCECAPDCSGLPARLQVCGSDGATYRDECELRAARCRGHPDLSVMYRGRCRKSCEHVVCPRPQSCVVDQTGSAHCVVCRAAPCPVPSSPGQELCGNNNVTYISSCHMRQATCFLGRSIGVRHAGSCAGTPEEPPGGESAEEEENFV
Alpha-bungarotoxin (Bungarus multicinctus), sequence (P60615 whole entry, looked up): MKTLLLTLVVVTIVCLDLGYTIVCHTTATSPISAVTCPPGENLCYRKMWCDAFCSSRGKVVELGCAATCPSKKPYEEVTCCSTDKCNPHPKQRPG

As for `CCOC(=O)C[C@H]1[C@H](OC(=O)Cc2ccc3c(c2)OCO3)[C@@H](NC(=O)CC(C)C)c2cc(OCCCO)ccc2N1C(=O)Cc1ccc(OC)cc1`, the composite z-score in assay [1] is -0.25; in [2] it was -0.283; in [3], -0.0563; in assay [5] it was 0.139; in assay [6], 0.0308; in assay [7], -0.0638. The composite z-score was -0.0495 in assay [8]; 0.0009 in assay [9]; 0.26 in [10]; 0.479 in assay [11]; 0.073 in [13]; -0.221 in assay [14]. Further, the composite z-score in assay [15] is -0.361; in assay [16], -0.012; in [17], -0.138; in assay [18] it was -0.25; in assay [19], 0.466; in assay [20] it was 1.03. The z-score in assay [4] is -1.86 (inactive); in assay [12], -0.948.

Take `CCC(CC)C(O)C1C=CC2C(=O)N(c3ccccc3)C(=O)C2N1Nc1ccc(C(C)C)cc1` (stereo not given): the composite z-score was 1.23 in [1]; 0.789 in assay [2]; 0.948 in assay [3]; 0.663 in assay [5]; 1.17 in assay [6]; 0.0407 in assay [7]. Further, the composite z-score in assay [8] was 0.932; in assay [9], -0.0563; in assay [10], 0.916; in assay [11], 1.28; in assay [13], -0.0146; in [14], 1.04. Moreover, the composite z-score in assay [15] is 0.419; in [16], -0.0643; in assay [17] it was 0.698; in assay [18], 0.967; in assay [19] it was 1.23; in [20], 1.27. Further, the values for the z-score in [4] and in assay [12] were -0.0169 (inactive) and -0.652, respectively.

As to `COC(=O)C1=CC(CCCO)=CC(C2CC2)N(C)C=C1C(=O)OC` (stereo not given), the composite z-score in [1] was 0.948; in assay [2], -0.302; in assay [3], 0.41; in assay [5] it was -0.259; in assay [6], -0.302; in assay [7], -0.0025. The composite z-score was 0.481 in [8]; -0.673 in [9]; 0.576 in assay [10]; -0.105 in [11]; -0.087 in [13]; 0.727 in assay [14]. Moreover, the composite z-score was 0.295 in assay [15]; -0.184 in assay [16]; 0.449 in [17]; -0.328 in [18]; 1.03 in assay [19]; -0.24 in assay [20]. Moreover, the z-score was -0.519 (inactive) in assay [4] and -0.902 in assay [12].

Turning to `COC(=O)c1c(CC[C@@H](CO)NC(=O)N2CCC[C@H]2Cn2cc(Cc3ccccc3)nn2)oc(C(C)=O)c1C(=O)OC`, the composite z-score in [1] was 0.787; in [2], -0.0956; in assay [3] it was -0.553; in [5], 0.572; in [6] it was 0.0908; in assay [7], -0.0867. In addition, the composite z-score is 0.92 in assay [8]; 0.135 in assay [9]; 0.268 in assay [10]; 0.916 in assay [11]; -0.0041 in [13]; -0.128 in [14]. Moreover, the composite z-score was -0.658 in assay [15]; -0.0778 in assay [16]; -0.167 in [17]; 0.113 in assay [18]; 0.0411 in assay [19]; 0.17 in assay [20]. The z-score in [4] is -0.311 (inactive); in [12], 0.139.

In the case of `CO[C@H]1O[C@H](CO)[C@@H](OC(=O)Nc2ccccc2-c2ccccc2)[C@H](OC(=O)Nc2ccc3c(c2)OCO3)[C@H]1OC(=O)Nc1ccc2c(c1)OCO2`, the composite z-score in assay [1] is 1.38; in assay [2], 0.244; in assay [3], 0.485; in assay [5], 1.24; in [6], 1.32; in assay [7], 0.17. Besides, the composite z-score in assay [8] is 1.43; in assay [9] it was 0.298; in assay [10], 0.752; in assay [11], 1.29; in assay [13] it was 0.395; in assay [14] it was 0.58. Moreover, the composite z-score in assay [15] is -0.187; in [16], -0.0194; in [17], 0.398; in assay [18], 1.19; in [19], 1.76; in [20] it was 1.25. The z-score was -1.2 (inactive) in assay [4] and 1.54 in assay [12].

For `C=C(C)c1cc2c(c(CCCCCC)n1)[Si](C(C)C)(C(C)C)OC2`, the composite z-score in assay [1] is -0.491; in assay [2] it was -0.304; in [3], 0.149; in [5], -1.04; in assay [6] it was -1.18; in assay [7] it was -1.01. Also, the composite z-score was -1.24 in [8]; -1.31 in [9]; 0.138 in assay [10]; -1.01 in assay [11]; -1.08 in assay [13]; -0.689 in assay [14]. For the same molecule, the composite z-score in assay [15] is 0.603; in [16] it was -0.145; in assay [17] it was -0.123; in assay [18], -0.295; in assay [19] it was -1.07; in assay [20] it was -0.676. For the same molecule, the values for the z-score in [4] and in [12] were -0.392 (inactive) and -0.35, respectively.
